From PubChem BioAssay (NCI)
About 79,000 compounds went through this panel and 15% of them were active in at least one assay; those are over-represented in the sample as a whole. No stated cut-off is given here; in the data, active means growth inhibition above about 70%; inactive means the rest.

How the values were obtained:
[1] = NCI Yeast Anticancer Drug Screen. Data for the rad50 strain (AID 155);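 further: 0% = growth of vehicle-only cultures of the same strain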; settings: S. cerevisiae rad50 strain growth inhibition; at 50.0 µM; hits give high values
Procedure, shortened: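 Readout: growth inhibition relative to vehicle-treated cultures. Compound exposure was carried out in a genetically defined yeast strain deficient in DNA damage repair.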

[2] = NCI Yeast Anticancer Drug Screen. Data for the mec2-1 strain (AID 157); settings: S. cerevisiae mec2-1 strain, at 50.0 µM, hits give high values
Procedure, shortened: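 Mutant yeast (mec2-1) grown with compound; growth inhibition relative to vehicle control reported.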

[3] = NCI Yeast Anticancer Drug Screen. Data for the sgs1 mgt1 strain (AID 161);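 further: 0% = growth of cultures given vehicle only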; settings: S. cerevisiae sgs1 mgt1 strain, at 50.0 µM, hits give high values
Procedure, shortened: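 Growth of a repair-deficient yeast mutant was monitored after compound treatment and expressed as inhibition relative to vehicle-treated cultures.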

[4] = NCI Yeast Anticancer Drug Screen. Data for the cln2 rad14 strain (AID 165);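 further: 0% = growth equal to vehicle treated cultures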; settings: S. cerevisiae cln2 rad14 strain, at 50.0 µM, hits give high values
Procedure, shortened: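 Readout is yeast growth inhibition versus vehicle-treated controls, using a strain with cln2 and rad14 alterations exposed to compound.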

[5] = NCI Yeast Anticancer Drug Screen. Data for the bub3 strain (AID 167); settings: S. cerevisiae bub3 mutant strain, at 50.0 µM, hits give high values
Procedure, shortened: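 Readout: yeast growth inhibition, expressed relative to vehicle-only wells. The test organism is a mutant strain from a panel with lesions in DNA repair or checkpoint genes.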

[6] = NCI Yeast Anticancer Drug Screen. Data for the mlh1 rad18 strain (AID 175); settings: S. cerevisiae mlh1 rad18 strain growth inhibition; at 50.0 µM; hits give high values
Procedure, shortened: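 Genetically defined yeast (DNA repair-deficient) exposed to compounds; growth inhibition determined relative to vehicle.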

Measured: growth inhibition

CC(=O)Nc1ccc[n+](C)c1
inactive: [1] 0.65% | [2] 17.9% | [3] -6.9% | [4] -3.3% | [5] 33.3% | [6] -1.95%

CC1(C)CC(=O)C(C(c2ccc3c(c2)CCC3)C2C(=O)CC(C)(C)CC2=O)C(=O)C1
inactive: [1] -18.1% | [2] -27.9% | [3] -31.1% | [4] 23.9% | [5] -26.3% | [6] -21.4%

O=C(C[N+]1(c2ccccc2)CCOCC1)c1ccccc1
inactive: [1] 28.4% | [2] 5.6% | [3] -13.8% | [4] 4.7% | [5] -4.25% | [6] 21.1%

O=C(Nc1ccc(Cl)cc1C(F)(F)F)C(=O)C1CCCS1(=O)=O (configuration not stated)
inactive: [1] -7.05% | [2] -10.9% | [3] -4.5% | [4] 12.9% | [5] -6.4% | [6] -8.8%

Fc1ccccc1-c1nnc(-c2ccccc2F)o1
inactive: [1] 1.65% | [2] 8.3% | [3] 6.85% | [4] 10.8% | [5] 48.2% | [6] 1.3%

O=C(SCc1ccccc1)N(c1ccccc1)c1ccccc1
inactive: [1] -0.55% | [2] 11.9% | [3] 0% | [4] 22.4% | [5] 12.4% | [6] 5.3%

CCN(CC)C(=O)c1ccc[n+](Cc2ccc(Cl)c(Cl)c2)c1
inactive: [1] 3.15% | [2] -8.25% | [3] -8.75% | [4] 6.45% | [5] 1.2% | [6] 9.25%

CC(O)CN(CC(C)O)S(=O)(=O)c1ccc(N)cc1 (configuration not stated)
inactive: [1] -9.15% | [2] -14.2% | [3] -0.45% | [4] -9.3% | [5] 13.8% | [6] -2%

CCC(CC)CCC(=O)CC(C)C
inactive: [1] 23.9% | [2] -3.5% | [3] -15.6% | [4] 5.5% | [5] -19% | [6] 7.1%

Cc1cc[n+](-c2nc3c([O-])n(C)c(=O)n(C)c-3n2)cc1
inactive: [1] 0.65% | [2] 10.6% | [3] 6% | [4] -40.2% | [5] 8.95% | [6] 19.4%

CCC(C)(O)C#CC(C)(O)CC (configuration not stated)
inactive: [1] -0.1% | [2] -0.95% | [3] 11.8% | [4] -63% | [5] 9.8% | [6] -40.8%

Nc1ccncn1
inactive: [1] -20.9% | [2] -0.85% | [3] -2.45% | [4] -5% | [5] -4.35% | [6] -13.8%

CSc1nc(C)c(Br)c(=O)n1C1OC(COC(C)=O)C(OC(C)=O)C(OC(C)=O)C1OC(C)=O (configuration not stated)
inactive: [1] -1.2% | [2] -7.5% | [3] -13.1% | [4] 22.2% | [5] -19.9% | [6] 1.35%

C=C(C)c1ccc(F)cc1
inactive: [1] 3.9% | [2] -7.5% | [3] -1.65% | [4] 4.2% | [5] -2.05% | [6] 0.55%

N/N=C(\C(=O)Nc1c(Cl)cc([N+](=O)[O-])cc1Cl)C(c1cnc2ccc([N+](=O)[O-])cc2n1)[N+](=O)[O-] (configuration not stated)
inactive: [1] -38.7% | [2] 0.7% | [3] 10.4% | [4] 15.1% | [5] -23.5% | [6] -26.6%

BrCCCOc1ccccc1Br
inactive: [1] 14.6% | [2] -11.2% | [3] 1.6% | [4] -32.1% | [5] 4.2% | [6] 14.2%

Cn1nnc(C(=O)O)n1
inactive: [1] -7.75% | [2] -4.35% | [3] -4.7% | [4] -19.8% | [5] -11.4% | [6] -10.8%

CC1=CC(O)C(C(O)(C(F)(F)F)C(F)(F)F)C(C)(C)C1 (configuration not stated)
inactive: [1] -26.8% | [2] -41.2% | [3] -9.95% | [4] -4.6% | [5] 0.15% | [6] -1.25%

Cc1cc(CSCCc2nc3ccccc3[nH]2)c(O)c(CSCCc2nc3ccccc3[nH]2)c1
inactive: [1] 15.1% | [2] 3.8% | [3] 5.55% | [4] -42% | [5] -6.65% | [6] 14.4%

NC(=O)c1[nH]nc(C2OC(CO)C(O)C2O)c1O (configuration not stated)
inactive: [1] 8% | [2] -27.2% | [3] 7.35% | [4] -0.05% | [5] -22.9% | [6] 8.75%

COc1ccc(/C=N/n2cnc3c(c2=O)S/C(=C2/SC(=S)N(c4ccc(C)cc4)C2=O)N3c2ccccc2)cc1
inactive: [1] -29.5% | [2] -57.2% | [3] -12.8% | [4] -75% | [5] -25.9% | [6] -11.9%

O=C(O)CCC1CCc2cccc(OCC(=O)O)c2C1=O (configuration not stated)
inactive: [1] 2% | [2] -4.3% | [3] -16.2% | [4] 23.5% | [5] -4.4% | [6] -11.7%

CCCCCCCSC#N
inactive: [1] -7.6% | [2] 20.9% | [3] -1.9% | [4] -22.4% | [5] 9.75% | [6] 29.6%

CCON=C1C(C)(C)C(C)(C)C(C)(C)C1(C)C
inactive: [1] -13.4% | [2] 0.2% | [3] -24.6% | [4] 37.4% | [5] -16.1% | [6] -2.05%

COC(=O)C(N)C(C)C (configuration not stated)
inactive: [1] 13.8% | [2] 9.15% | [3] -10.3% | [4] -6.9% | [5] 4.55% | [6] 0.35%

O=[N+]([O-])/C(Cl)=C(/C(Cl)=C(Cl)Cl)N1CCOCC1
inactive: [1] 5.55% | [2] 4.8% | [3] 44% | [4] 6.35% | [5] 23.9% | [6] 11.7%

Cc1ccc(NC(=O)C2C(=O)N(c3ccc(C)c(C)c3)C(=O)C2N=N)cc1C (configuration not stated)
inactive: [1] 7.9% | [2] 34.8% | [3] 26.6% | [4] -41.8% | [5] 0.35% | [6] 44.9%

CCCCCCCCCCCCSCCO
inactive: [1] 20.9% | [2] 10.8% | [3] 39% | [4] 31.4% | [5] 17.1% | [6] 39%

COC1CC(NC(C)=O)C(OC(C)=O)C(CN=[N+]=[N-])O1 (configuration not stated)
inactive: [1] 5.1% | [2] 9.3% | [3] 8% | [4] -11.4% | [5] -10.2% | [6] 6.4%

CC(=O)N=C1CSc2ccccc2N1C
inactive: [1] -1.15% | [2] -7.2% | [3] -7.9% | [4] -40.4% | [5] -15.5% | [6] -8.9%

O=S(=O)(c1ccc(Cl)cc1)N1CCN(S(=O)(=O)c2ccc(Cl)cc2)C1
inactive: [1] 2.05% | [2] 8.1% | [3] -14.3% | [4] -21.6% | [5] -0.05% | [6] 15.6%

Cc1ccc(C2(C(=O)O)CC2)cc1
inactive: [1] -3.2% | [2] -25.7% | [3] 12.3% | [4] 21.4% | [5] -13.8% | [6] 5.15%

COC1=CC(=O)N/C1=C(\OC)c1ccccc1
inactive: [1] -24.5% | [2] -0.95% | [3] -7% | [4] -5.6% | [5] -15.2% | [6] -5.2%

CN(C)c1ccc(Cc2c[nH]c3ccccc3c2=O)cc1
inactive: [1] 8.4% | [2] 12.8% | [3] 18.8% | [4] 12.2% | [5] 25.1% | [6] 9.65%

S=C(S)OC1CCCCC1.[Zn+2]
inactive: [1] -14.9% | [2] -15.8% | [3] -22.2% | [4] -50.9% | [5] -24.8% | [6] -12.2%

CCCCCCc1ccc2c3cccc4cccc(c5cccc1c52)c43
inactive: [1] -9.25% | [2] -15.6% | [3] -22.1% | [4] -34.2% | [5] -11.1% | [6] -25.6%

COc1cc(C2(C)SCCCS2)c(I)c(OC)c1OC
inactive: [1] -8.55% | [2] -3.05% | [3] -8.15% | [4] 13.2% | [5] 2.85% | [6] -14.4%

CCCN=C1NS(=O)(=O)c2ccccc21
inactive: [1] 8.35% | [2] -14.8% | [3] -15.3% | [4] -11.8% | [5] -7.55% | [6] -7.7%

CCCCc1c2c(nn1C(C)=O)C(=O)C=C(Nc1ccccc1)C2=O
inactive: [1] 21.8% | [2] 21.8% | [3] 19.7% | [4] -7.65% | [5] 4.7% | [6] 9.5%

O=S(=O)(CS(=O)(=O)Nc1ccccc1)Nc1ccccc1
inactive: [1] 21.1% | [2] 26.9% | [3] 21.7% | [4] -4.45% | [5] 11.3% | [6] 21.3%

O=C(O)c1cccc(Cl)c1-c1c(Cl)cccc1C(=O)O
inactive: [1] 4.65% | [2] -0.95% | [3] 17.8% | [4] 11.8% | [5] 17.3% | [6] -8.45%

CC[O-].CC[O-].O=C([CH-]C(=O)c1cccnc1)c1ccccc1.O=C([CH-]C(=O)c1cccnc1)c1ccccc1.[Ti+4]
inactive: [1] -0.05% | [2] 19.8% | [3] -19.9% | [4] -16.2% | [5] -11.6% | [6] -8.4%
